Compound activity from PubChem.
Beta2AR agonist – beta2AR agonists driving receptor internalization, primary screen, cell-based, FAP fluorogen, flow cytometry. Am2.2-beta2AR cells. response, % (no concentration beside the values). actives 0.43% (n = 340,000). AID 504454, 2011;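 active = response above a set limit, near 3 SD of response in nonfluorescent compounds, cut at about 42% in these data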
Target sequence (P07550 whole entry, looked up): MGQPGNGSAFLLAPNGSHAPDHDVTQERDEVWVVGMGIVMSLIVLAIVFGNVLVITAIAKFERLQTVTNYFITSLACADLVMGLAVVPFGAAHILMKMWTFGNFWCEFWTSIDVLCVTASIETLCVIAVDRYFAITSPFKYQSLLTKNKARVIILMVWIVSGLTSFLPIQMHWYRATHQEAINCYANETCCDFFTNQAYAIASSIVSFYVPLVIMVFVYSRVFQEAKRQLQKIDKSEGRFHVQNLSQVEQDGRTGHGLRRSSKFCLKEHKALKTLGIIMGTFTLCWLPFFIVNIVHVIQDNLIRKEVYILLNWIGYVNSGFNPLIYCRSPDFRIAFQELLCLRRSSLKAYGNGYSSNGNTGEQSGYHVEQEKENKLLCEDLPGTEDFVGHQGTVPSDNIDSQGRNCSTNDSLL
MEKK2 mut-MEK5 – MEK5 binding signal on mutant MEKK2 PB1, primary screen, biochemical, multiplex bead flow cytometry, Alexa488-MEK5; actives 0.35% (n = 290,000); Alexa488-MEK5 binding to MEKK2 mutant; AID 1530, 2009; percent response, % at 10 µM; in the data active = percent response above about 24%, passing the limit was not always enough
MEKK2 WT-MEK5 – modulators of MEK5 binding to wildtype MEKK2, primary screen, biochemical, multiplex bead flow cytometry, Alexa488-MEK5. Mitogen-activated protein kinase kinase kinase 2 (Homo sapiens), Q9Y2U5. Alexa488-MEK5 binding to MEKK2 WT; actives lie on both sides. binding response (% of control), % at 10 µM. actives 1.1% (n = 290,000); in the data active = binding response below about 67% or above about 130%
MEKK3 PB1 HTS – modulators of MEKK3-MEK5 PB1 binding, primary screen, biochemical, wildtype MEKK3, multiplex bead flow cytometry, Alexa488-MEK5. bead-based flow cytometry, Alexa488-MEK5 binding to MEKK3; actives lie on both sides; 0 = blocked by unlabeled MEK5, 100 = vehicle. actives 1.4% (n = 290,000). binding response (% of control), % at 10 µM;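 active = binding response more than 3 SD above or below the average of its plate-row segment, actives on both sides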;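 note: Alexa488 bead fluorescence after subtracting the streptavidin-only scavenger bead signal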
GRK2 inh – compounds blocking aptamer binding on GRK2 – biochemical, human GRK2, bead flow cytometry, HTS, primary screen. actives 0.59% (n = 330,000). FAM-aptamer displacement from GRK2. inhibition of aptamer binding, % at 10 µM. AID 488847, 2010. Beta-adrenergic receptor kinase 1 (Homo sapiens), P25098;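 active = inhibition of aptamer binding above 40%, roughly 3 SD of noise, on plates passing a quality check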;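 note: median bead fluorescence of bound FAM aptamer so fluorescent compounds give negative values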
MEKK2wt confirm – modulators of MEK5 binding to wildtype MEKK2, confirmation, biochemical, single concentration, multiplex bead flow cytometry; shares compounds with MEKK3 PB1 HTS; Alexa488-MEK5 binding to MEKK2 WT; actives lie on both sides; binding response (% of control), % at 10 µM; actives 2.4% (n = 5,900); in the data active = binding response below about 16% or above about 210%; inactive = in between
MEKK2mut-MEK5 – mutant MEKK2 PB1-MEK5 binding signal retest – biochemical, single concentration, multiplex bead flow cytometry, confirmation; actives 2% (n = 5,900); shares compounds with MEKK3 PB1 HTS; percent response, % at 10 µM; AID 1893, 2009; Alexa488-MEK5 binding to MEKK2 mutant; in the data active = percent response mostly above about 71%, no sharp cut-off; inactive = mostly below about 38%;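 note: higher means compound restores mutant binding toward wildtype level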
MEKK3 confirm – MEKK3 wild-type PB1 binding to MEK5, inhibitors, confirmation, biochemical, bead multiplex flow cytometry, single concentration, wildtype; shares compounds with MEKK3 PB1 HTS; Alexa488-MEK5 binding to MEKK3; hits give low values; binding response (% of control), % at 10 µM; actives 1.8% (n = 5,900);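 active = binding response below 72% of control, or above a set upper limit, though filed actives all read lower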;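 note: lower values mean stronger disruption of MEK5 binding to MEKK3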
Numbers stand for hits; . = inactive; / = no result shown; [ ] = remark or other dose. Only some compounds are listed: those with a hit (about 2.9% of all), similar ones and a draw of the others.

SMILES | Beta2AR agonist | MEKK2 mut-MEK5 | MEKK2 WT-MEK5 | MEKK3 PB1 HTS | GRK2 inh | MEKK2wt confirm | MEKK2mut-MEK5 | MEKK3 confirm
O=C(Nc1cccc(Cl)c1)c1ccccc1NC(=O)C1CCCCC1C(=O)O (configuration not stated) | . | . | . | . | . | / | / | /
O=C(O)c1cccc(-n2cccc2/C=C2/NC(=O)N(c3cccc(Cl)c3)C2=O)c1 | . | . | . | . | . | / | / | /
COc1cccc(C(=O)OCC(=O)Nc2cc(C)on2)c1OC | . | / | / | / | . | / | / | /
OC(COc1ccc(CNCCc2ccccc2F)cc1)CN1CCCCC1 (configuration not stated) | . | 58 | 168 | . | . | . | . | .
O=[N+]([O-])c1cc(Cl)ccc1N1CCN(c2cccc(C(F)(F)F)c2)CC1 | . | . | 138 | . | . | . | . | .
O=C(N/N=C1\CCc2ccccc21)c1ccccc1Cl | . | . | . | . | . | / | / | /
CC(=O)c1ccc(NS(=O)(=O)c2ccc(N)cc2)cc1 | . | . | . | 135 | . | . | . | .
CC1C(c2ccccc2)N(C)CCC12NC(=O)NC2=O (configuration not stated) | . | . | 6.0[inhibitor] | 4.0[inhibitor] | . | . | . | .
COc1cc(F)c(C2=CC(=O)C[C@H](c3ccc4c(c3)OCO4)C2)cc1F | . | / | / | / | . | / | / | /
Oc1ccc(Nc2nc(NCC3CCCO3)c3ccccc3n2)cc1 (configuration not stated) | . | . | . | . | / | / | / | /
Cc1[nH]c2ccccc2c1C(Nc1nccs1)c1ccncc1 (configuration not stated) | . | . | . | 138 | . | . | . | .
CC[C@H](C)[C@@H](CN[C@H](C)CNC)NCCC(c1ccccc1)c1ccccc1 | . | . | 138 | . | . | . | . | .
Cn1c(=O)c2[nH]c(SCC(=O)c3ccc(F)cc3)nc2n(C)c1=O | . | . | . | . | . | / | / | /
COc1cc(OC)cc(OC(=O)C2CCN(C(=O)c3ccc(Cl)cc3)CC2)c1 | . | / | / | / | . | / | / | /
Cc1cccc(N=C2Sc3nc4c(C)c(C)ccc4cc3CN2CCN2CCOCC2)c1 | . | 24 | 144 | . | . | . | . | .
CCC1CCCCN1CCCNC(=O)c1ccc(N2CCCC2=O)cc1 (configuration not stated) | . | . | . | . | . | / | / | /
O=C(Nc1ccc(Cl)cc1)NC1CCCCC1Cc1ccco1 (configuration not stated) | . | . | 46[inhibitor] | 69[inhibitor] | . | . | . | .
O=C1/C(=C\c2cccs2)N=C(c2cccs2)N1Nc1ccccc1 | . | . | . | . | . | / | / | /
NC(=O)CSc1nnc(-c2ccccc2Br)n1-c1cccc(C(F)(F)F)c1 | . | . | . | 139 | . | . | . | .
N/C(Cc1ccc([N+](=O)[O-])cc1)=N\OC(=O)Cc1ccc(Cl)cc1 | . | . | . | 71[inhibitor] | . | . | . | .
Cc1cc2c(=O)n(Cc3ccco3)c(SCC(=O)NCc3ccco3)nc2s1 | . | . | 2.0[inhibitor] | 2.0[inhibitor] | . | . | . | .
CC(C)(C)c1ccc(-c2nnc(SCC(=O)NC3CC3)o2)cc1 | . | / | / | / | . | / | / | /
CS(=O)(=O)N(CC(=O)N1CCCCC1)c1ccc(Cl)c(C(F)(F)F)c1 | . | . | 71[inhibitor] | . | . | . | . | .
CNCc1ccccc1Sc1ccc(OC)cc1 | . | / | / | / | . | / | / | /
CCOC(=O)c1c(NC(C)=O)sc2c(O)c(Br)cc(Br)c12 | . | . | . | 132.0 | . | . | . | .
SMILES | Beta2AR agonist | MEKK2 mut-MEK5 | MEKK2 WT-MEK5 | MEKK3 PB1 HTS | GRK2 inh | MEKK2wt confirm | MEKK2mut-MEK5 | MEKK3 confirm
CC(NC(=O)C(=O)NCCC1=CCCCC1)c1ccccc1 (configuration not stated) | . | . | . | 139 | . | . | . | .
CCOCCc1nnc(NC(=O)C(C)Oc2ccccc2)s1 (configuration not stated) | . | . | . | . | . | / | / | /
COc1ccc(CCN2C(=O)C(Oc3ccccc3C)C2c2ccc3c(c2)OCO3)cc1OC (configuration not stated) | . | . | . | . | . | / | / | /
Cc1nc2c(cc1C(=O)N/N=C/c1ccc([N+](=O)[O-])cc1)c(=O)n(C)c(=O)n2C | . | . | . | 135.0 | . | . | . | .
Cc1ccc(N(C(=O)CNC(=O)c2ccco2)C(C(=O)NCC2CCCO2)c2ccccc2)cc1 (configuration not stated) | . | . | . | . | . | / | / | /
COC(=O)c1ccc(CSc2nnc(-c3ccc4c(c3)OCO4)n2-c2ccccc2)o1 | . | . | . | 131.0 | . | . | . | .
CCOC(=O)/C(=C/C=C1\Sc2cc(C)c(C)cc2N1CC)C(C)=O | . | . | 42[inhibitor] | . | / | . | . | .
CC(C)CCNC(=O)Cc1csc(-c2ccccc2)n1 | . | . | 3.0[inhibitor] | 2.0[inhibitor] | . | . | . | .
CC(C)(C)c1cc(NCCCn2ccnc2)n2ncc(-c3ccccc3)c2n1 | . | . | 145 | . | . | . | . | .
Cc1ccc2nc(N=C(N)N)nc(C)c2c1 | . | . | . | . | . | / | / | /
CCOC(=O)c1ccc(NC(=S)Nc2ccccc2)cc1 | . | . | . | 64[inhibitor] | . | . | . | .
CCN(Cc1nc2cc(Cl)ccc2c(=O)[nH]1)C(=O)CN1C(=O)NC2(CCCCC2C)C1=O (configuration not stated) | . | / | / | / | / | / | / | /
O=C(C1CCCN(Cc2cccs2)C1)N1CCCCCC1 (configuration not stated) | . | . | . | . | . | / | / | /
COc1ccc(C(C)=O)cc1COC(=O)CNC(=O)c1ccccc1F | . | . | . | 138 | . | . | . | .
Cc1ccc(/C=C/C(=O)NC2=NCCS2)cc1 | . | . | 144.0 | . | . | . | . | .
COCCNC(=O)c1c(NC(=O)c2nc(SC)ncc2Cl)sc2c1CCCC2 | . | . | . | 82[inhibitor] | . | . | . | .
CC(C)CC1NC(=O)N(CCCCN2C(=O)c3ccccc3C2=O)C1=O (configuration not stated) | . | . | . | 135.0 | . | . | . | .
Cc1noc(C(=O)Nc2ccc(F)c(Cl)c2)c1Cl | . | . | . | . | . | / | / | /
COc1ccc(Cn2cc3c(-c4ccc(F)cc4)nnc-3c3cc(OC)c(OC)cc32)cc1 | . | 57 | 188 | . | . | 208 | 81 | .
Cc1ccc(NC(=O)CSc2nnc(-c3cccnc3)s2)cc1 | . | . | . | 8.0[inhibitor] | . | . | . | .
